Among the data in PubChem BioAssay (EPA / NIEHS) are AC50 and outcome values, retold here.

Structures are written as SMILES. Results filed as inconclusive are left out. Active and inactive are the calls of the source. The calls were made as follows: active = hit-call score of the fitted dose curve at least 0.9, where 1 is the maximum; inconclusive = response in the unintended direction; inactive = score below 0.9.

Read-out in the assay: xenobiotic metabolism (CYP1A1), CYP1A1 (gene 1543)
Briefly: CLD_CYP1A1_48hr: CellzDirect (CLD) Gene Expression Assay for xenobiotic metabolism (CYP1A1) at 48 hours (AID 2283705). As to the method:
CLD_48hr is a cell-based, multiplexed-readout assay that uses hepatocyte, a human liver primary cell, with measurements taken at 48 hours after chemical dosing in a 96-well plate.CLD_CYP1A1_48hr is one of 16 assay component(s) measured or calculated from the CLD_48hr assay. It is designed to make measurements of mRNA induction, a form of inducible reporter, as detected with chemiluminescence signals by Quantitative Nuclease Protection Assay (qNPA) technology.Data from the assay component CLD_CYP1A1_48hr was analyzed at the endpoint, CLD_CYP1A1_48hr, in the positive analysis fitting direction relative to DMSO as the negative control and baseline of activity. Using a type of inducible reporter, gain-of-signal activity can be used to understand changes in the reporter gene as they relate to the gene CYP1A1. Furthermore, this assay endpoint can be referred to as a primary readout. To generalize the intended target to other relatable targets, this assay endpoint is annotated to the cyp intended target family, where subfamily is xenobiotic metabolism.
Human hepatocyte cultures were treated daily for two consecutive days with fresh dosing solutions containing appropriate concentrations of the 320 ToxCast chemicals (chemical identities were blinded to CellzDirect and other ToxCast collaborators), vehicle control (0.2% DMSO), and positive control inducers as summarized in Table 1. Due to the large number of treatment groups and chemicals examined, the ToxCast chemicals were divided into two groups (spanning two independent cultures of hepatocytes from separate donor preparations (Hu778: ToxCast plates 1 and 2; Hu776: ToxCast plates 3 and 4). Each preparation of human hepatocyte cultures was treated with respective vehicle control, medium only control, set of six positive controls/reference chemicals for the five hepatic receptor pathways, and a subset of eight of the ToxCast chemicals (indoxacarb, pyrithiobac-sodium, norflurazon, cyhalofop-butyl, methomyl, thiram, acetochlor, and propiconazole). These replicate data, coupled with internal replicates designed within the blinded ToxCast chemical library, provided additional data to evaluate interindividual differences between hepatocyte preparations and their potential impact on chemical profiles.Cell morphology and integrity were evaluated using phase-contrast microscopy as an indicator of hepatocyte cell health (Tyson & Green, 1987). Cultures for each treatment group (i.e., media, vehicle [0.2% DMSO], positive control inducers [multiple concentrations], and the ToxCast chemicals [multiple concentrations]) were observed and cell morphology was assessed relative to vehicle control cultures at each harvest time point (0, 6, 24, or 48 h). […] Images were evaluated at the conclusion of the study to assess changes in cell integrity and account for the effects of chemical exposure on uncharacteristic changes in concentration-dependent gene expression profiles. The results from these determinations of apparent cytotoxicity were annotated (yes/no) alongside the corresponding qNPA data for reference.At the conclusion of each treatment period, hepatocyte cultures (96-well) were washed with 1 volume of HBSS, lysed by addition of 25 ul ArrayPlate lysis buffer (HTG, Tucson, AZ), and 70 ul/well of Denaturation Oil, denatured by incubation at 95C for 10 min, and frozen at approximately -70C until analysis by nuclease protection assay (qNPA) (Roberts et al., 2007). For qNPA analysis, cell lysates were thawed at 50C for approximately 30 min, qNPA probes were added, and samples were incubated at 95C for 10 min to begin the detection process by denaturing the target RNA, dissociating the duplexes and secondary structure hybridization. At the conclusion of the hybridization period, S1 nuclease reagent was added to each sample to digest all nonprotected nucleotides at 50C for 60-90 min. […]
Broadly, the AC50 is the concentration giving half of the maximal activity seen. As to `COc1cc(Cl)c(OC)cc1Cl`, the AC50 was 3.97 µM (active).
For `COc1ccc(-c2ccccc2)cc1NNC(=O)OC(C)C`, the call was inactive.
Same read-out and setting: to `O=C1C2CC=CCC2C(=O)N1SC(Cl)(Cl)Cl` (stereo not given) belongs “inactive”.
Same read-out and setting: to `O=c1n(Cl)c(=O)n(Cl)c(=O)n1Cl` belongs “inactive”; to `Cc1nc(N(C)C)nc(OC(=O)N(C)C)c1C`, “inactive”.
On to `O=C(Nc1ccccc1-c1ccc(Cl)cc1)c1cccnc1Cl`, for which the AC50 is 20 µM (active).
`CS(=O)(=O)c1cc(C(F)(F)F)ccc1C(=O)c1cnoc1C1CC1`: the result was inactive.
For the compound `CNC(=O)N(C)c1nnc(C(C)(C)C)s1`, the outcome was inactive.
The same measure, in the same setting: the result for `COCC(C)N(C(=O)CCl)c1c(C)csc1C` (stereo not given) reads “inactive”.
Turning to `COC(=O)c1c(C(F)F)nc(C(F)(F)F)c(C2=NCCS2)c1CC(C)C`, the AC50 was 8.66 µM (active).
Consider `CCSC(=O)N1CCCCCC1`, for which the call was inactive.
Regarding `COC(=O)N(C(=O)N1CO[C@@]2(C(=O)OC)Cc3cc(Cl)ccc3C2=N1)c1ccc(OC(F)(F)F)cc1`, the AC50 was 2.72 µM (active).
With `C=C(C)CN(CC)c1c([N+](=O)[O-])cc(C(F)(F)F)cc1[N+](=O)[O-]`, the outcome was inactive.
For the compound `COc1cc(OC)nc(NC(=O)NS(=O)(=O)c2ncccc2OCC(F)(F)F)n1`, the compound was classed as inactive.
As for `Clc1nc(Cl)nc(Nc2ccccc2Cl)n1`, the outcome was inactive.
Take `COC(=O)NC(=S)Nc1ccccc1NC(=S)NC(=O)OC`: the AC50 is 3.32 µM (active).
Still for that read-out and setting: to `CCCCOCN(C(=O)CCl)c1c(CC)cccc1CC` belongs 11.5 µM (active); to `N#Cc1c[nH]cc1-c1cccc2c1OC(F)(F)O2`, 31.8 µM (active).
Still for that read-out and setting: the result for `Cc1ccc(N=CN(C)C=Nc2ccc(C)cc2C)c(C)c1` reads 5.87 µM (active); that for `COP(=S)(OC)SCn1nnc2ccccc2c1=O`, 1.36 µM (active); that for `CCOC(=O)C(C)OC(=O)c1cc(Oc2ccc(C(F)(F)F)cc2Cl)ccc1[N+](=O)[O-]` (stereo not given), 20 µM (active).
For the compound `C=CCOC(=O)C(C)(C)OC(=O)c1cc(-n2c(=O)cc(C(F)(F)F)n(C)c2=O)ccc1Cl`, the result was inactive.
Turning to `CCCCC(C#N)(Cn1cncn1)c1ccc(Cl)cc1` (stereo not given), the AC50 was 35.1 µM (active).
`Nc1c(Cl)c(F)nc(OCC(=O)O)c1Cl`: the result was inactive.
As for `COCC(=O)N(c1c(C)cccc1C)C(C)C(=O)OC` (stereo not given), the call was inactive.
Regarding `CCOP(=S)(OCC)Oc1nc(Cl)n(C(C)C)n1`, the AC50 is 5.35 µM (active).
In the case of `CC1(C)C(C=C(Cl)Cl)C1C(=O)OC(C#N)c1cccc(Oc2ccccc2)c1` (stereo not given), the compound was classed as inactive.
Turning to `CNC(=O)Oc1cccc2ccccc12`, the AC50 was 3.57 µM (active).
With `CC(C)NC(=O)N1CC(=O)N(c2cc(Cl)cc(Cl)c2)C1=O`, the AC50 was 12.3 µM (active).
For the compound `CCN(CC)C(=O)C(C)Oc1cccc2ccccc12` (stereo not given), the AC50 was 27.9 µM (active).
The same measure, in the same setting: to `Clc1cccc(C(Cl)(Cl)Cl)n1` belongs 3.97 µM (active).
For `COCc1cnc(C2=NC(C)(C(C)C)C(=O)N2)c(C(=O)O)c1` (stereo not given), the compound was classed as inactive.
Consider `Cn1c(-c2ccccc2)cc(-c2ccccc2)[n+]1C`, for which the compound was called inactive.
`CC1(C)CCC(=Cc2ccc(Cl)cc2)C1(O)Cn1cncn1` (stereo not given): the AC50 is 3.17 µM (active).
As for `O=C(O)c1c(Cl)ccc2cc(Cl)cnc12`, the compound was called inactive.
Turning to `CC(C)Oc1cccc(NC(=O)c2ccccc2C(F)(F)F)c1`, the half-maximal activity concentration (AC50) is 36.6 µM (active).
On to `Cc1cnc(C2=NC(C)(C(C)C)C(=O)N2)c(C(=O)O)c1` (stereo not given), for which the compound was called inactive.
`CCNC(=O)NC(=O)C(C#N)=NOC`: the compound was classed as inactive.
With `Nc1c(Cl)c(Cl)nc(C(=O)O)c1Cl`, the result was inactive.
Take `CO/N=C(/C1=NOCCO1)c1ccccc1Oc1ncnc(Oc2ccccc2Cl)c1F`: the AC50 was 32.4 µM (active).
